Measured values: the supplement of paper PMC11732987, “Enantioselective OTUD7B fragment discovery through chemoproteomics screening and high-throughput optimisation” (Communications Chemistry, 2025)

How the values were obtained:
Assay in all cases: log2 ratio of Biotin-Ahx-Ub-VS probe labelling (fragment/DMSO); higher = less target engagement (more negative = stronger competition), active = hit call of the paper (q ≤ 0.05, log2 ratio ≤ -1)
Details in all cases: compound concentration: 200 uM; treatment time: 3 h
USP34 = USP34 (UniProt Q70CQ2)
How it was run: (§1)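 Global-median-normalised Spectronaut label-free quantities were compared by unpaired t-test, and values are average log2 ratios of fragment over vehicle. Only proteins with ≥2 unique peptides were used. HEK293T lysate (495 µg per sample) was treated in triplicate with fragment at 200 µM or vehicle for 3 h and then with Biotin-Ahx-Ub-VS at 0.5 µM final for 1 h. Labelled DUBs were then NeutrAvidin-enriched, digested with LysC and trypsin, and run by diaPASEF LC-MS/MS.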

USP36 = target: T1, USP36 (UniProt Q9P275)
T1 sequence (whole entry): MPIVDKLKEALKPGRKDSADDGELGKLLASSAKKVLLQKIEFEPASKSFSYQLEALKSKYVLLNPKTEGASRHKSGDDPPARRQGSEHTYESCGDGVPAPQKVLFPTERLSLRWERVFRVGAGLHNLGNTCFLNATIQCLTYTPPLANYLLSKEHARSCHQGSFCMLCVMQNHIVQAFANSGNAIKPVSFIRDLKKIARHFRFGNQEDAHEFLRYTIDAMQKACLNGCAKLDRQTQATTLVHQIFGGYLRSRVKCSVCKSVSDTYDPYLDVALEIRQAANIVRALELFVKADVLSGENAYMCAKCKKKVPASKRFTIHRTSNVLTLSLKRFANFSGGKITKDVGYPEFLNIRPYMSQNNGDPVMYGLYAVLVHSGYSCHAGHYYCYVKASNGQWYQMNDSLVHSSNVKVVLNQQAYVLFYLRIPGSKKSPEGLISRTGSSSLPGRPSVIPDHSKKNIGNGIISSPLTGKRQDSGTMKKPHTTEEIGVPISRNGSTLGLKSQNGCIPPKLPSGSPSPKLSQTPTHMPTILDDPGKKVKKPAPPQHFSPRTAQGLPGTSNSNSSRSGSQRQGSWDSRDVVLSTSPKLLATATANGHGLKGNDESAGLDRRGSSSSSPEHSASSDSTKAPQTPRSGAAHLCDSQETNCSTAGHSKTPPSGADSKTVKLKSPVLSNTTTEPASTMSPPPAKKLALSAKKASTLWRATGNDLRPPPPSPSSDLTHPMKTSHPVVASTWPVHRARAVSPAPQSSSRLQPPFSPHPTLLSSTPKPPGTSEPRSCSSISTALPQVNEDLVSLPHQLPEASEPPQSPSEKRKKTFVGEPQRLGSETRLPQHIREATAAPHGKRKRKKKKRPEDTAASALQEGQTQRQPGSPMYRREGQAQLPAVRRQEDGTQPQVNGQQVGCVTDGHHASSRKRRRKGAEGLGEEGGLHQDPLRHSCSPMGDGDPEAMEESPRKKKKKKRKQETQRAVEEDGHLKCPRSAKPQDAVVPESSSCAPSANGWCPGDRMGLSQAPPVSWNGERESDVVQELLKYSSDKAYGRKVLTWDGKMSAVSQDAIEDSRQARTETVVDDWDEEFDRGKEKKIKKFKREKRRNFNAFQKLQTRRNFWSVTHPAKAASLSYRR
How it was run: as §1

USP38 = target: T2, USP38 (UniProt Q8NB14)
T2 sequence (whole entry): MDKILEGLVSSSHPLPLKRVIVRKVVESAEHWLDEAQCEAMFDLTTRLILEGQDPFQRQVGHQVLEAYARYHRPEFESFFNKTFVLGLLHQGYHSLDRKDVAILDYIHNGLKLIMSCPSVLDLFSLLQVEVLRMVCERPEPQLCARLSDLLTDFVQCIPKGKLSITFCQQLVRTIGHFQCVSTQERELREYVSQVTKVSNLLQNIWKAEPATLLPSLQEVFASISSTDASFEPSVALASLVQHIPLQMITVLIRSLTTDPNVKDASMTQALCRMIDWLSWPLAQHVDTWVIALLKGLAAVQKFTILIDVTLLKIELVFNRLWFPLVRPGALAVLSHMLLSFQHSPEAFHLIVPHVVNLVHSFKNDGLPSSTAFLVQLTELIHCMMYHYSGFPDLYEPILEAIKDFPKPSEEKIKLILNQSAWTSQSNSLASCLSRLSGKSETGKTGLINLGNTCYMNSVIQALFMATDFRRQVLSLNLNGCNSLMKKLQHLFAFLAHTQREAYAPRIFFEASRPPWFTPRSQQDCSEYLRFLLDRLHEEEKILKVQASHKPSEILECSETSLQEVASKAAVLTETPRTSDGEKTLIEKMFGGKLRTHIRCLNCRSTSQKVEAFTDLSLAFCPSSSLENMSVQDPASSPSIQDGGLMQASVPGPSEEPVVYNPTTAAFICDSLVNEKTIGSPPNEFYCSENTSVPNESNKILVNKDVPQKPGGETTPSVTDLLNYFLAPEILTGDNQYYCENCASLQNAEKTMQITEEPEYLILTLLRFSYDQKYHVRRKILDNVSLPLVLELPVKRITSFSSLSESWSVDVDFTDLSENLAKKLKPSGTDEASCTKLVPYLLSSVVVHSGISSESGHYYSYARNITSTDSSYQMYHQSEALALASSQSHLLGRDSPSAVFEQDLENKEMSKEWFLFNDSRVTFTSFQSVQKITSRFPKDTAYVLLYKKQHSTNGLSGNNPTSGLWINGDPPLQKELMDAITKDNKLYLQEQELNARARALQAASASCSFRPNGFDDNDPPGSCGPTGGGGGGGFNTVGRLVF
How it was run: as §1

USP39 = target: T3, USP39 (UniProt Q53GS9)
T3 sequence (whole entry): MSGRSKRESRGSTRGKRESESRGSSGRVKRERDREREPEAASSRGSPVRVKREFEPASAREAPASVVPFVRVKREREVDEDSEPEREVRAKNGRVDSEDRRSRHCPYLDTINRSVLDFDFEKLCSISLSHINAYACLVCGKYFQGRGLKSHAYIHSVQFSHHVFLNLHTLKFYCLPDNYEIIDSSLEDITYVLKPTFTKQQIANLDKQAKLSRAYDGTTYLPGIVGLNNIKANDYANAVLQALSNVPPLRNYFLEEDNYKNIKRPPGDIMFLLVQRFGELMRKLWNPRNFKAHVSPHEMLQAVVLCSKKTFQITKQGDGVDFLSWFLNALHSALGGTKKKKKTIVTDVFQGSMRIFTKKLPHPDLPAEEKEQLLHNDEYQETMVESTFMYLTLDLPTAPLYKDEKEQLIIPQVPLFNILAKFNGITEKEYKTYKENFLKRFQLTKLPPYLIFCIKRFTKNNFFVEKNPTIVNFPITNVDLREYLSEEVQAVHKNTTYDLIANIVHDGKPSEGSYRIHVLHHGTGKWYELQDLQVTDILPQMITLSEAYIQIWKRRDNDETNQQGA
How it was run: as §1

USP4 = target: T4, USP4 (UniProt Q13107)
T4 sequence (whole entry): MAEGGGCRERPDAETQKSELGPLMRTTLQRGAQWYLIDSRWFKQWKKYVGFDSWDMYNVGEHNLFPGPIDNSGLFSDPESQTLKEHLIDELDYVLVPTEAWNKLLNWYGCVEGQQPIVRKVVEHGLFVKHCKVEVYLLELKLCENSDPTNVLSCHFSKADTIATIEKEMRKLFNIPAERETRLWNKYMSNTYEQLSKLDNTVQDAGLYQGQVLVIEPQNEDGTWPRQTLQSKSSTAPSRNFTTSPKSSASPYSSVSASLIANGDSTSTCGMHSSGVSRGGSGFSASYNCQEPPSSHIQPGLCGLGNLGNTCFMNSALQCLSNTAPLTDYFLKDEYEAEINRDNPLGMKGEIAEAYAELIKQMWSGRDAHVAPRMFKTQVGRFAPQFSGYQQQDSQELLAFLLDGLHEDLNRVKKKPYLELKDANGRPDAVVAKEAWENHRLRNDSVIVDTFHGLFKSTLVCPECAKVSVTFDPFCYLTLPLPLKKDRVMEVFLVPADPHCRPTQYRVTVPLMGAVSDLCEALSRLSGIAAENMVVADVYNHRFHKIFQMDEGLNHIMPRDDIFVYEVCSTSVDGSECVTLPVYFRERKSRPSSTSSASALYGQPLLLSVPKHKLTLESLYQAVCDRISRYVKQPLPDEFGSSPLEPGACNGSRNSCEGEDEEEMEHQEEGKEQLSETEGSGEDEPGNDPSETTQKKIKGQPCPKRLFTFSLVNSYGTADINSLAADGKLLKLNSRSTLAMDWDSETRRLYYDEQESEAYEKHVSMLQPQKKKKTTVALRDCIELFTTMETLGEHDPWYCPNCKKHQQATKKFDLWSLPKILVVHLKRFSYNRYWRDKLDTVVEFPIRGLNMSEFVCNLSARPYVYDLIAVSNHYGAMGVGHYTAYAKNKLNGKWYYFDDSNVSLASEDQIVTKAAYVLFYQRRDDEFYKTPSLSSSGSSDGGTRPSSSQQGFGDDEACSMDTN
How it was run: as §1

Measured: log2 ratio of Biotin-Ahx-Ub-VS probe labelling

USP34, sequence (Q70CQ2 whole entry, the tested form may be a part): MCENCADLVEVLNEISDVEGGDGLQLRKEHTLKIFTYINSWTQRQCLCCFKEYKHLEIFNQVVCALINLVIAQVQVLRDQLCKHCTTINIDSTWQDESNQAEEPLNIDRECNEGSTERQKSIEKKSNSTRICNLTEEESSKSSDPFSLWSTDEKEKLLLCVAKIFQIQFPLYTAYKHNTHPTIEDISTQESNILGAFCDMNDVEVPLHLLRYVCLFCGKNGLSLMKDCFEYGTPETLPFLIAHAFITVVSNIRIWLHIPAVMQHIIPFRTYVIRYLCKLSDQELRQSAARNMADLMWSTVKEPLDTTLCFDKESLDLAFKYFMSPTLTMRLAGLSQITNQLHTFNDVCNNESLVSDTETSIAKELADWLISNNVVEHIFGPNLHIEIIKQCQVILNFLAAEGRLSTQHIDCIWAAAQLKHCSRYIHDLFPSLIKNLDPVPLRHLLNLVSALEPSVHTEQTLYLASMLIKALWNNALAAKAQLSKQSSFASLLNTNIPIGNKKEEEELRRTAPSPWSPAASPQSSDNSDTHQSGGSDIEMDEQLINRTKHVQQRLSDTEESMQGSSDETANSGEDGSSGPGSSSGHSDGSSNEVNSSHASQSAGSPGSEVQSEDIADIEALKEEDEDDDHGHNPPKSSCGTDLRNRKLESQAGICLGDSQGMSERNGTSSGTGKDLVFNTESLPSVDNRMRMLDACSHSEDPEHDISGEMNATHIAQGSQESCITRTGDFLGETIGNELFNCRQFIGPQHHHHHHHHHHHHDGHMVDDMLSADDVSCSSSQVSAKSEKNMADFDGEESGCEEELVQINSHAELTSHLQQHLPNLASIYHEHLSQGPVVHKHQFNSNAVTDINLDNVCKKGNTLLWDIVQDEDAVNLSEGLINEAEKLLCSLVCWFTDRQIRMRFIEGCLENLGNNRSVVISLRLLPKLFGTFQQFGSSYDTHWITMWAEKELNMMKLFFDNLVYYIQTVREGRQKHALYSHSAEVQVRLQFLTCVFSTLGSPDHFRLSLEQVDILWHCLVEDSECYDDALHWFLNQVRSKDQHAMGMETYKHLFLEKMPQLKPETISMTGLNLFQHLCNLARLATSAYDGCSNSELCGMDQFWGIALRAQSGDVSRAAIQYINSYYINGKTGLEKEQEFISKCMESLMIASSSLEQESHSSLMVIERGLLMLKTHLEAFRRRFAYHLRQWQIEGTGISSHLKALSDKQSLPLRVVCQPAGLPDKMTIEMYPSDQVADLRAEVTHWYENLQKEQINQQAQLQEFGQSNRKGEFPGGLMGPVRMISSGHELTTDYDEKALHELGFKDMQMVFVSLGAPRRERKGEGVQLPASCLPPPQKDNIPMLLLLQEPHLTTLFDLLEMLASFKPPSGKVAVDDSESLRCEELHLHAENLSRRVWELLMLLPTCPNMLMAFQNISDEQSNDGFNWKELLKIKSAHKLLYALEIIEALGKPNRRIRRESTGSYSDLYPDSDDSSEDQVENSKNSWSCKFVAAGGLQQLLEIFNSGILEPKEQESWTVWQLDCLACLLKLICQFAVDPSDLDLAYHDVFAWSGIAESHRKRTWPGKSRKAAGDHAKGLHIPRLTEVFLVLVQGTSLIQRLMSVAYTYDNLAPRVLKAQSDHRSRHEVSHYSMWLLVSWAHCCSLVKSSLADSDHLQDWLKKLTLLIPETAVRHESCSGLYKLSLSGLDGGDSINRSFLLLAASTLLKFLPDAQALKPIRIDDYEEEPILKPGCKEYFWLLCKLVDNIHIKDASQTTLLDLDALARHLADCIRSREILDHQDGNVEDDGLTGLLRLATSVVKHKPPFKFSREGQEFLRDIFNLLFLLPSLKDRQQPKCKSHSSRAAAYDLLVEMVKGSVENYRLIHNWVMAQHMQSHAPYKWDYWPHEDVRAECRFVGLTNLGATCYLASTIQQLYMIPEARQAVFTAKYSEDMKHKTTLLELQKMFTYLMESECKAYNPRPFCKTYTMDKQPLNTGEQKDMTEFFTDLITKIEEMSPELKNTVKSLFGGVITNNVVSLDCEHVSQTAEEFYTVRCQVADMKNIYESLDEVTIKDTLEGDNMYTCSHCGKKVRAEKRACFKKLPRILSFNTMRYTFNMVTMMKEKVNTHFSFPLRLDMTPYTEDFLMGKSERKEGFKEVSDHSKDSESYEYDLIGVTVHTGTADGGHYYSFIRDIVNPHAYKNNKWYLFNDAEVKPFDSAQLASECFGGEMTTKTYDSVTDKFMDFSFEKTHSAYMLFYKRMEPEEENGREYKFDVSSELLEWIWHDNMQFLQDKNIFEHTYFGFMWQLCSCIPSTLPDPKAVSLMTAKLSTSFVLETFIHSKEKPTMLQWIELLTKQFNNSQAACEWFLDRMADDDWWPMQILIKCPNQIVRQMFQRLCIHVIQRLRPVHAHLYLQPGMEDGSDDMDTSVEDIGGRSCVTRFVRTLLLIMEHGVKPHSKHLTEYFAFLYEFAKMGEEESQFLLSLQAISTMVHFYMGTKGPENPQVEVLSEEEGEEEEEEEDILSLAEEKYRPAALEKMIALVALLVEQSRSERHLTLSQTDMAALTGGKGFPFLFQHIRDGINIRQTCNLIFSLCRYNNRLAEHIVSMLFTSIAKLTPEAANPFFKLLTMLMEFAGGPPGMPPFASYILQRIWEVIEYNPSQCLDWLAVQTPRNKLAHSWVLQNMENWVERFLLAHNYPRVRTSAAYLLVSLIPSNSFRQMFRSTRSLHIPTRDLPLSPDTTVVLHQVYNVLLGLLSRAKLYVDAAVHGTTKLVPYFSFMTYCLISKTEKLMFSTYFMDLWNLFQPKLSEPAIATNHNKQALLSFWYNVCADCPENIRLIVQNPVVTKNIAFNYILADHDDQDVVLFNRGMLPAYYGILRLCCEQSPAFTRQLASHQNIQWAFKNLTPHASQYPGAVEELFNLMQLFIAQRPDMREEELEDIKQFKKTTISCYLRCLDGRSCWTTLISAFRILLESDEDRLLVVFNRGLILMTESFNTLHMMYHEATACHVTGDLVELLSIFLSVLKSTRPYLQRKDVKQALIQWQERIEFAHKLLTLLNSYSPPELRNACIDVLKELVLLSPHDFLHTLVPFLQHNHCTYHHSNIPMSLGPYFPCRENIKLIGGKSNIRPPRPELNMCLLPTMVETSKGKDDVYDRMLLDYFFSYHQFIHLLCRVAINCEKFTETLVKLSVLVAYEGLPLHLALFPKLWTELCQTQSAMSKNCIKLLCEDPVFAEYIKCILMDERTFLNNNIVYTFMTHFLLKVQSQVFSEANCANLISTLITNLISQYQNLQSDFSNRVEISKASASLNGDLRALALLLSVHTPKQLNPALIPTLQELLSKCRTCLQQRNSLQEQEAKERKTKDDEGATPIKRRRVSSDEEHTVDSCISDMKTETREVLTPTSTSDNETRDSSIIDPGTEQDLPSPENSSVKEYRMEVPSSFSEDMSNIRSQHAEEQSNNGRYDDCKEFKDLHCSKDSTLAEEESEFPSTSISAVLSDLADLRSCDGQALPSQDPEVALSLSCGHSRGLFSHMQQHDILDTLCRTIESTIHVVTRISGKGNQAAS

CC1CN(c2ccc(NC(=O)CCl)cc2)CC(C)O1 (stereo not given)
inactive: USP34 -0.087 | USP36 -0.162 | USP38 0.0369 | USP39 0.216 | USP4 -0.104
